Laboratory results reported in PubChem BioAssay (NCATS).
Records with an inconclusive call do not appear. Entries that show only a call come without a potency. Active and inactive are the calls of the source. Calls follow the shape of the dose curve; as a rule, active = well fitted curve in the direction sought with a large enough effect; inconclusive = small, poorly fitted or top-dose-only effect, or another doubt; inactive = no such curve, though single readings can be large; an effect the other way counts as inactive or inconclusive.

Tests used:
[1] = P-glycoprotein substrates identified in KB-8-5-11 adenocarcinoma cell line, qHTS therapeutic library screen (AID 1346987); details: outcome: dose series up to 44.5 µM; also: series mostly up to about 44 µM; nearly all actives have a fitted effect of over 65% in size
Procedure, shortened: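 Compounds are pinned in dose-response onto KB-8-5-11 cells (500 cells/well, colchicine-free medium) and left 72 h at 37 degree C. CellTiter-Glo luminescence then yields AC50 values.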

[2] = NS1 protein of Zika virus - qHTS assay to identify small molecule inhibitors in human HEK 293 cells (AID 1347053); also: series mostly up to about 46 µM; nearly all actives have a fitted effect of over 55% in size
Procedure, shortened: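 Compound-treated (1 h pre-infection) HEK 293 cells infected with ZIKV MR766, MOI = 0.5; after 24 h at 37 C, NS1 read by TR-FRET; data normalized to uninfected and infected controls.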

[3] = qHTS of pediatric cancer cell lines to identify multiple opportunities for drug repurposing: Primary screen for TC32 cells (AID 1347089); also: nearly all actives have a fitted effect of over 60% in size
Procedure, shortened: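 Luminescent ATP read-out (CellTiter-Glo) of metabolically active TC32 cells after 48 h exposure. Concentration-response curves came from 11-point (MIPE, 0.78 nM–46 µM) or 8-point (NPC, 0.59 nM–46 µM) primary titrations; follow-up used 11 points.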

[4] = qHTS of pediatric cancer cell lines to identify multiple opportunities for drug repurposing: Primary screen for SJ-GBM2 cells (AID 1347091)
Procedure, shortened: (§1)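 Cell viability, CellTiter-Glo luminescence; 500-1,000 cells/well, 8- or 11-point titration, 48 h compound exposure at 37 degrees C, 5% CO2. Controls: DMSO neutral, bortezomib 2.3 µM final as positive.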

[5] = qHTS of pediatric cancer cell lines to identify multiple opportunities for drug repurposing: Primary screen for A673 cells (AID 1347092); also: nearly all actives have a fitted effect of over 45% in size
Procedure, shortened: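 Cell viability of A673 measured by CellTiter-Glo ATP luminescence after 48 hours compound exposure. Dilution series spanned 0.78 nM to 46 µM (MIPE, 11-point) or 0.59 nM to 46 µM (NPC, 8-point); bortezomib 2.3 uM positive control.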

[6] = qHTS of pediatric cancer cell lines to identify multiple opportunities for drug repurposing: Primary screen for SK-N-MC cells (AID 1347093); also: potency is read from the fitted curve at half-maximal effect
Procedure, shortened: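 Metabolically active cells were quantified by ATP-dependent luminescence (CellTiter-Glo, 15 min at room temperature) following 48 h treatment. Cells had been plated at 500-1,000 per well and settled for 5 h beforehand.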

[7] = qHTS of pediatric cancer cell lines to identify multiple opportunities for drug repurposing: Primary screen for BT-37 cells (AID 1347094); also: series mostly up to about 57 µM
Procedure, shortened: (§2)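 Readout: CellTiter-Glo luminescence, 48 h treatment. Controls DMSO (neutral) and bortezomib 2.3 µM final (positive). Potency and efficacy taken from primary-screen concentration-response curves.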

[8] = qHTS of pediatric cancer cell lines to identify multiple opportunities for drug repurposing: Primary screen for NB-EBc1 cells (AID 1347095)
Procedure, shortened: as §2

[9] = qHTS of pediatric cancer cell lines to identify multiple opportunities for drug repurposing: Primary screen for U-2 OS cells (AID 1347096); also: nearly all actives have a fitted effect of over 50% in size
Procedure, shortened: (§3)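 Cells (500-1,000/well) rested 5 h, then received compounds for 48 h; metabolically active cells were measured by CellTiter-Glo luminescence. Final concentrations spanned up to 46 µM (MIPE, 11-point) or 0.59 nM-46 µM (NPC, 8-point) in primary screens, 11-point in follow-ups.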

[10] = qHTS of pediatric cancer cell lines to identify multiple opportunities for drug repurposing: Primary screen for Saos-2 cells (AID 1347097); also: nearly all actives have a fitted effect of over 40% in size
Procedure, shortened: as §2

[11] = qHTS of pediatric cancer cell lines to identify multiple opportunities for drug repurposing: Primary screen for SK-N-SH cells (AID 1347098); also: nearly all actives have a fitted effect of over 65% in size
Procedure, shortened: as §3

[12] = qHTS of pediatric cancer cell lines to identify multiple opportunities for drug repurposing: Primary screen for NB1643 cells (AID 1347099); also: nearly all actives have a fitted effect of over 50% in size
Procedure, shortened: as §2

[13] = qHTS of pediatric cancer cell lines to identify multiple opportunities for drug repurposing: Primary screen for BT-12 cells (AID 1347101); also: nearly all actives have a fitted effect of over 25% in size
Procedure, shortened: as §3

[14] = qHTS of pediatric cancer cell lines to identify multiple opportunities for drug repurposing: Primary screen for Rh18 cells (AID 1347102); also: nearly all actives have a fitted effect of over 65% in size
Procedure, shortened: as §3

[15] = qHTS of pediatric cancer cell lines to identify multiple opportunities for drug repurposing: Primary screen for OHS-50 cells (AID 1347103); also: nearly all actives have a fitted effect of over 40% in size
Procedure, shortened: as §3

[16] = qHTS of pediatric cancer cell lines to identify multiple opportunities for drug repurposing: Primary screen for RD cells (AID 1347104); also: nearly all actives have a fitted effect of over 55% in size
Procedure, shortened: as §2

[17] = qHTS of pediatric cancer cell lines to identify multiple opportunities for drug repurposing: Primary screen for MG 63 (6-TG R) cells (AID 1347105); also: nearly all actives have a fitted effect of over 50% in size
Procedure, shortened: as §2

[18] = qHTS of pediatric cancer cell lines to identify multiple opportunities for drug repurposing: Primary screen for DAOY cells (AID 1347090); also: series mostly up to about 46 µM; nearly all actives have a fitted effect of over 55% in size
Procedure, shortened: as §1

[19] = qHTS of pediatric cancer cell lines to identify multiple opportunities for drug repurposing: Primary screen for LAN-5 cells (AID 1347100)
Procedure, shortened: as §3

Row | SMILES | outcome [1] | outcome [2] | outcome [3] | outcome [4] | outcome [5] | Potency [6] | outcome [7] | outcome [8] | outcome [9] | outcome [10] | outcome [11] | Potency [12] | outcome [13] | outcome [14] | outcome [15] | outcome [16] | outcome [17] | outcome [18] | outcome [19]
1 | O=C(O)[C@@H]1[C@H]2C[C@H]3c4[nH]c5ccccc5c4CCN3C[C@@H]2CC[C@@H]1O | inactive | inactive | inactive | inactive | inactive | inactive | inactive | inactive | inactive | inactive | inactive | inactive | inactive | inactive | inactive | inactive | inactive |  | 
2 | O=C(/C=C/c1ccccc1)OCc1ccccc1 | inactive |  | inactive | inactive | inactive | inactive | inactive | inactive | inactive | inactive | inactive | inactive |  |  | inactive | inactive | inactive | inactive | inactive
3 | O=C(O)CNC(=O)c1ccccc1I | inactive | inactive | inactive | inactive | inactive | inactive | inactive | inactive | inactive | inactive | inactive | inactive | inactive | inactive | inactive | inactive | inactive |  | inactive
4 | NS(=O)(=O)c1cc(-c2nn[nH]n2)c(NCc2cccs2)cc1Cl | inactive | inactive | inactive | inactive | inactive | inactive | inactive | inactive | inactive |  |  | inactive |  | inactive | inactive | inactive | inactive |  | inactive
5 | O=C(O)COC(=O)Cc1ccccc1Nc1c(Cl)cccc1Cl | inactive | inactive | inactive | inactive | inactive | 26.6 µM (active) | inactive | inactive | inactive | inactive | inactive | inactive | inactive | inactive | inactive | inactive | inactive |  | inactive
6 | O=C(Cn1ccnc1[N+](=O)[O-])NCCO | inactive | inactive | inactive | inactive | inactive | inactive | inactive | inactive | inactive |  | inactive | inactive | inactive | inactive | inactive | inactive | inactive |  | inactive
7 | CCOc1ccc(C(=O)OCCN(CC)CC)cc1 | inactive | inactive | inactive | inactive | inactive | inactive | inactive | inactive | inactive | inactive | inactive |  | inactive | inactive | inactive | inactive | inactive |  | inactive
8 | CCC(C)(CN(C)C)OC(=O)c1ccccc1 (stereo not given) | inactive | inactive | inactive | inactive |  | inactive | inactive | inactive | inactive |  | inactive | inactive | inactive | inactive |  | inactive | inactive |  | inactive
9 | NC(=O)N[C@@H](CCC(=O)O)C(=O)O | inactive | inactive | inactive | inactive | inactive | inactive | inactive | inactive | inactive |  | inactive |  | inactive | inactive | inactive | inactive | inactive |  | inactive
10 | CC(=O)[C@@]1(O)CC[C@H]2[C@@H]3C[C@H](C)C4=CC(=O)C=C[C@]4(C)[C@@]3(F)[C@@H](O)C[C@@]21C | inactive | inactive | inactive | inactive | inactive | inactive | inactive | inactive | inactive |  |  | inactive | inactive | inactive | inactive | inactive | inactive |  | inactive
11 | COc1ccc(O)cc1 | inactive | inactive |  | inactive | inactive | inactive | inactive | inactive | inactive |  | inactive | inactive | inactive | inactive |  | inactive | inactive |  | inactive
12 | OCCN1C[C@H](O)[C@@H](O)[C@H](O)[C@H]1CO | inactive | inactive | inactive | inactive |  | inactive | inactive | inactive | inactive | inactive | inactive | inactive | inactive | inactive | inactive | inactive | inactive |  | inactive
13 | COc1cc(O)cc(O)c1 | inactive | inactive | inactive | inactive |  | inactive | inactive | inactive | inactive | inactive |  | inactive | inactive | inactive | inactive | inactive | inactive |  | inactive
14 | O=C(c1ccccc1)C(O)c1ccccc1 (stereo not given) | inactive | inactive | inactive | inactive | inactive | inactive | inactive | inactive | inactive |  | inactive | inactive | inactive | inactive | inactive | inactive | inactive |  | inactive
15 | CC[C@H](C)[C@H](N)C(=O)O | inactive | inactive | inactive | inactive | inactive | inactive | inactive | inactive | inactive | inactive | inactive | inactive |  | inactive | inactive | inactive | inactive |  | inactive
16 | COc1ccc(C(=O)N2CCN(CC(=O)N3CCOCC3)CC2)cc1 | inactive |  | inactive | inactive | inactive | inactive | inactive | inactive | inactive | inactive | inactive | inactive | inactive | inactive | inactive | inactive | inactive | inactive | inactive
